Source: PubChem (several laboratories)
Autofluor counter: compound fluorescence in toxin protease inhibitor counterscreen; compound autofluorescence counterscreen, microsphere flow cytometry; stronger effect = higher value; fluorescence intensity (no concentration beside the values); 360,000 tested, 3.1% active; AID 624483; in the data active means fluorescence intensity above about 16000; inconclusive means no clear call, values can overlap the other calls
BoNT A protease: BoNT/A light chain protease inhibitors, primary screen, biochemical, flow cytometry, MLPCN library | Botulinum neurotoxin type A light chain protease (Clostridium botulinum A str. ATCC 3502) | multiplex microsphere protease substrate cleavage | inhibition, % at 10 µM | 360,000 tested, 0.17% active; further: plate controls were buffer without enzyme for full effect and enzyme alone for no effect
Anthrax LF inh2: Bacillus anthracis LF protease inhibitors, primary screen, biochemical, multiplex microsphere, MLPCN library. Lethal factor (Bacillus anthracis), P15917. multiplex microsphere protease cleavage assay. inhibition, % at 10 µM. 360,000 tested, 0.12% active. AID 588501, 2011; further: plate controls were buffer without enzyme for full effect and enzyme alone for no effect
Target sequence (P15917 whole entry, looked up): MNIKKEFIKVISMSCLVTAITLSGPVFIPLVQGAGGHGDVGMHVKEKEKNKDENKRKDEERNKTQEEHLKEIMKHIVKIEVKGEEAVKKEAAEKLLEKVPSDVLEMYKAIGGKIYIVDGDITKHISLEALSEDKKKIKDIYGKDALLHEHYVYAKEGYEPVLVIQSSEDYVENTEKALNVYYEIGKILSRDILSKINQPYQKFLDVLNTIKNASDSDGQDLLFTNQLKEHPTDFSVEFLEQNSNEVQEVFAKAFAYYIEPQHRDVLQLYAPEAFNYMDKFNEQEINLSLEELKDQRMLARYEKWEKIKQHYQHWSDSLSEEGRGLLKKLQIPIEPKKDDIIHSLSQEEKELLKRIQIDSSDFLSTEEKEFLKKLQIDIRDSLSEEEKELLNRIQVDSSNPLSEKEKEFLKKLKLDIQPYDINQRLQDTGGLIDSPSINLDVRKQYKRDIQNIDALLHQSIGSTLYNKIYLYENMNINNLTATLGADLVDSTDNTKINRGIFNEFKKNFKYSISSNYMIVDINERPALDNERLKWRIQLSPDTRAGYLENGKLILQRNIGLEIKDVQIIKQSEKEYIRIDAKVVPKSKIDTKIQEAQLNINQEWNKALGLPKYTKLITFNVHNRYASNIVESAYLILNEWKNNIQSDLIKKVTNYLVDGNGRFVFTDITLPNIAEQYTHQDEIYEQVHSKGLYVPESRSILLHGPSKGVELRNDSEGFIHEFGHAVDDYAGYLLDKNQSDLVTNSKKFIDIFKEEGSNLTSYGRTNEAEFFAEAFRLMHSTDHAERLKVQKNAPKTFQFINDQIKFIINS
BoNT-F LC inh: BoNT/F light chain protease inhibitors, primary screen, biochemical, flow cytometry, MLPCN library. 360,000 tested, 0.22% active. Multiplex microsphere protease cleavage assay. AID 588497, 2011. inhibition, % at 10 µM; in the data active means inhibition above about 35%, passing the limit was not always enough; inconclusive means no clear call, values can overlap the other calls; further: plate controls were buffer without enzyme for full effect and enzyme alone for no effect
BJeLR viability: MLPCN primary cell-based screen for lethality selective to Ras in HRASV12 cells; BJeLR (HRASV12) viability, CellTiter-Glo ATP luminescence, 48 h; inhibition, % (test concentration not listed); 300,000 tested, 0.17% active; AID 1554, 2009; in the data active means inhibition above about 50%; inconclusive means no clear call, values can overlap the other calls
The depositor's hits bear a star; ? = inconclusive; · = no result given. Rows were chosen to be rich in hits. Some 3.5% of all compounds tested hit in one or more screens of this group. Unless noted, no stated cut-off is given here; in the data, active means inhibition above about 30%; inconclusive means no clear call, values can overlap the other calls; inactive means below that.

SMILES | Autofluor counter | BoNT A protease | Anthrax LF inh2 | BoNT-F LC inh | BJeLR viability
COc1ccccc1/C=C1\Oc2cc(OC(=O)N3CCOCC3)ccc2C1=O | · | · | · | · | 2.2
Cn1cccc1Cc1nnc(SCC(=O)N2CCN(c3ccccc3)CC2)n1-c1ccc(F)cc1 | 24052* | ? | -2.0 | -2.9 | -0.8
COc1ccc(CCNC(=O)CN2C(=O)c3cccc4cccc(c34)C2=O)cc1OC | 2258 | 0.7 | -1.1 | 4.5 | -1.1
O=c1c2ccccc2nc2c3ccccc3c(NCCN3CCOCC3)nn12 | · | · | · | · | 3.5
O=S(=O)(NCCc1ccncc1)c1ccc(F)cc1 | 3248 | 4.1 | -4.5 | -10.9 | -9.1
O=C(C1=C(O)C(=O)N(CCN2CCOCC2)C1c1cccnc1)c1cc2ccccc2o1 (configuration not stated) | 19706* | -1.0 | -2.9 | -4.0 | ·
CC(=NCCC1=CCCCC1)c1c(O)n(C)c(=O)n(C)c1=O | 23048* | 0.3 | 1.1 | 0.5 | 7.1
COc1ccc(N(C)C(=O)CCC(=O)Nc2ccc3nc(N4CCOCC4)cc(C)c3c2)c(OC)c1 | 16645* | -0.2 | -1.7 | -2.2 | -14.1
CN1C=CC=C/C1=C1\SC(=S)N(CC(=O)O)C1=O | 4248 | -0.1 | -4.5 | -4.0 | 5.1
CN(C)c1ccc(-c2csc(C(C)(O)c3ccc(F)c(F)c3)n2)cc1 (configuration not stated) | 3198 | 0.2 | -0.3 | -3.1 | ·
C[C@H](CO)N1C[C@H](C)[C@@H](CN(C)C(=O)C2CCCCC2)OCc2cn(nn2)CCCC1=O | 3465 | -0.1 | -8.3 | -1.7 | ·
CCCN1CCCc2cc(CN(CCCN3CCOCC3)C(=O)Nc3ccc(OCC)cc3)ccc21 | 22682* | -0.2 | -6.5 | -13.8 | 8.6
O=C(CN1CCCC1)N1c2ccccc2C=Cc2ccccc21 | 4202 | -0.1 | -0.4 | -1.5 | -1.0
CCOC(=O)C(CCSC)NC(=O)CN (configuration not stated) | 22429* | 0.2 | -1.0 | -2.2 | -5.0
CC1=CC(=O)C(C(C)C)=C/C1=N/OS(=O)(=O)c1ccccc1 | 2878 | -1.5 | 8.2 | 8.1 | 115.8*
OC(COCc1ccccc1)COCc1ccccc1 | 3037 | -0.8 | 0.6 | -4.6 | ·
COc1cc(OC)cc(C(=O)N2CCC(N3CCCCCC3)CC2)c1 | 19182* | -3.5 | -1.2 | -6.9 | -6.2
CCOc1ccc2c(c1)nc(SCC(=O)c1ccc(Br)s1)n2C | 16282* | 1.9 | 1.3 | -1.3 | -8.5
CCc1ccc(C(=O)COC(=O)c2ccc(-c3nnc(-c4ccccc4)o3)cc2)cc1 | 24076* | -1.7 | -1.3 | -3.7 | 14.3
O=[N+]([O-])c1ccc(COc2ccc(CNc3ccccc3)cc2)cc1 | 2066 | -0.6 | 0.0 | -3.1 | 4.5
NC(=O)NC(=O)COC(=O)c1ccccc1Oc1ccccc1 | 2550 | 0.5 | -1.7 | 0.3 | -2.4
O=C1C2ON(c3ccccc3)C(c3ccncc3)C2C(=O)N1c1ccc(Br)cc1 (configuration not stated) | 20513* | ? | 2.1 | -1.2 | 3.0
COCCNC(=O)C1(C)CCCN(C(=O)c2ccc(OC)c(OC)c2)C1 (configuration not stated) | 3833 | -0.2 | -0.5 | -2.9 | ·
Cc1c(CCO)c(=O)[nH]n1C(=O)c1ccc(F)cc1 | 23529* | -0.2 | -5.1 | -2.3 | 2.9
O=C(NC(=S)NCCCN1CCOCC1)c1cccc2ccccc12 | 3335 | -0.5 | -5.5 | -4.9 | 3.4
SMILES | Autofluor counter | BoNT A protease | Anthrax LF inh2 | BoNT-F LC inh | BJeLR viability
Cc1csc2ncc(C(=O)N3c4ccccc4CC3C)c(=O)n12 (configuration not stated) | 4519 | 0.6 | -4.6 | 9.2 | -5.9
Cc1cc(C)cc(C(O)c2ncc(-c3ccccc3Cl)[nH]2)c1 (configuration not stated) | 3052 | 0.0 | -1.8 | -6.1 | ·
CCOCCCN1C(=O)CN(C2CCCCC2)C(=O)C1c1ccc(OC)c(OC)c1 (configuration not stated) | 10813 | -0.2 | 2.8 | 5.4 | -9.4
CC1C/C(=C/c2cccn2C)C(=O)/C(=C/c2cccn2C)C1 (configuration not stated) | 4072 | 5.7 | 6.7 | 5.4 | 7.0
CC1=CC[C@@]23CCCN2C(=O)CCC[C@H]3C1 | 3486 | -0.2 | 1.6 | -0.6 | ·
COc1ccc(C2NC(=O)NC(O)(C(F)(F)F)C2C(=O)c2ccc(F)cc2)cc1 (configuration not stated) | 4055 | 0.7 | 0.5 | -13.1 | -1.5
Cc1ccc(CNC(=O)C(C)OC(=O)c2ccco2)cc1 (configuration not stated) | 22466* | ? | 0.0 | 3.5 | -1.9
O=C(COC(=O)CCCOc1ccccc1)NNC(=O)c1ccc([N+](=O)[O-])cc1 | 5273 | 0.3 | -1.2 | -1.5 | -5.4
CC(=NCCN1CCCCC1)c1c(O)n(Cc2ccccc2)c(=O)[nH]c1=O | 23910* | -0.6 | 2.0 | 2.5 | -5.6
CSC1=C(C#N)C2(CCCC2)C(C#N)=C(N)N1 | · | · | · | · | -1.3
COC(=O)COc1ccc(Oc2cc(C)nc(SC)n2)nn1 | 21755* | ? | 0.8 | -5.9 | 5.1
Cc1ccc(CC(=O)NCc2ccc(Cl)cc2)cc1 | 2569 | -0.4 | 0.5 | -2.3 | 15.0
Cn1c(=O)c2c(nc(CN3CCN(C(c4ccccc4)c4ccccc4)CC3)n2CC(N)=O)n(C)c1=O | 21667* | 1.6 | 1.8 | 1.3 | 1.7
S=C(NN=C(c1ccccc1)c1ccccn1)N(Cc1ccccn1)Cc1ccccn1 | 3806 | 51.4* | 43.0* | 42.5* | ·
CN(C)S(=O)(=O)c1ccc(C(=O)NCCOc2ccc(F)cc2)cc1 | 24248* | -5.4 | -3.2 | -6.7 | -2.0
CCOc1nc(NCCc2ccc(OC)c(OC)c2)nc(NC(C)(C)CO)n1 | 16988* | -1.7 | -2.4 | -3.6 | 2.2
COc1ccc(Cn2cc(CN(C)C3CN(Cc4cn(Cc5ccc(OC)cc5)nn4)S(=O)(=O)C3)nn2)cc1 (configuration not stated) | 6349 | -0.2 | -1.9 | -0.4 | ·
Cn1c(=O)c2c(nc(N3CCN(c4ccccn4)CC3)n2Cc2ccccc2Cl)n(C)c1=O | 21245* | ? | 0.7 | 7.0 | -1.9
Cc1ccc(CN2CCC(C)(Oc3cccc(Cl)c3)C2)cc1 (configuration not stated) | 4165 | -1.0 | -7.1 | -9.1 | ·
O=C(Nc1ccc(O)cc1)C1CC=CCC1 (configuration not stated) | 18689* | ? | -4.2 | -14.4 | -9.3
CCN(CC)CCCNC(=O)CNC(=O)c1nn(-c2ccc(OC)cc2OC)c(=O)c2ccccc12 | 3821 | -0.3 | -0.7 | -6.8 | ·
c1ccc(C2=Nn3c(nnc3-c3cccnc3)SC2)cc1 | 22262* | 4.5 | 1.0 | 7.0 | 0.3
C(=C\CSc1ncn[nH]1)/CSc1ncn[nH]1 | 20380* | 4.2 | -1.3 | 8.1 | 2.8
CN(C)C(=O)CSc1nnc(-c2ccco2)n1-c1ccccc1 | 3575 | -0.9 | 11.9 | 0.9 | ·
Cc1n[nH]c(C)c1C(=O)CC1(O)C(=O)N(Cc2ccccc2)c2ccc(Br)cc21 (configuration not stated) | 22972* | 0.7 | 1.3 | -0.8 | -7.1
